What all share (assay): NCI-60 one-dose screen, 48 h (100 = growth as untreated, 0 = no growth, -100 = all killed)
Holding throughout (conditions): 10 µM unless noted

The test system of experiment [1] is DU-145 prostate.
In experiment [2] the test system is K-562 leukemia.
The test system of experiment [3] is MALME-3M melanoma.
For experiment [4], the system named is MDA-MB-231 breast.
Experiment [5] has as its system RXF 393 renal.
The test system of experiment [6] is SF-268 CNS.
The subject of experiment [7] is SF-295 CNS.
Experiment [8] has as its system SF-539 CNS.
Experiment [9] relates to UACC-257 melanoma.
Experiment [10] relates to M14 melanoma.
Experiment [11] relates to HCT-15 colon.
Experiment [12] deals with HT29 colon.
Experiment [13] has as its system SNB-75 CNS.
Experiment [14] relates to SNB-19 CNS.
In experiment [15] the test system is U251 CNS.
The subject of experiment [16] is PC-3 prostate.
Experiment [17] relates to UACC-62 melanoma.
Experiment [18] deals with LOX IMVI melanoma.
Experiment [19] has as its system SK-MEL-28 melanoma.
Experiment [20] has as its system SK-MEL-5 melanoma.

Molecules are shown by their SMILES. This is part of a sample that, as a whole, favours compounds with a hit. Of some 83,000 tested, about 20% had one in any assay.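 Growth was measured after 48 h exposure to one concentration of compound in 96-well plates. Values under 10 count as active.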 Unmarked numbers belong to inactive results. Calls of active or inactive are those of the source.

On to `NC(=O)C1(Nc2ccc(Br)cc2)CCCC1`, for which the growth in [1] is 119%; in experiment [2] it was 116%; in experiment [3], 108%; in experiment [4], 101%; in experiment [5], 115%; in [6], 106%. For the same molecule, the growth in [7] was 106%; in experiment [8] it was 89.8%; in experiment [9], 101%; in experiment [10], 97.1%; in [11], 107%; in [12], 102%. The growth is 93.2% in experiment [13]; 105% in experiment [14]; 97.5% in experiment [15]; 94.3% in experiment [16]; 96.4% in [17]; 103% in experiment [18]. Also, the growth in experiment [19] is 106%.
As for `COc1cc(OCc2cccc(-c3ccc(C(O)c4nccs4)cc3)c2C)cc(OC)c1CNCCNC(C)=O` (configuration not stated), the growth in experiment [1] is 111%; in experiment [2], 77.2%; in [3], 86%; in experiment [4], 101%; in [5], 107%; in experiment [6], 97.5%. The growth in [7] is 103%; in [8] it was 101%; in [9] it was 99%; in experiment [10], 99.6%; in experiment [11] it was 97.7%; in experiment [12] it was 92.9%. The growth in [13] is 85%; in experiment [14] it was 94.9%; in experiment [15], 91.1%; in experiment [16], 90.2%; in [20] it was 91.8%; in [17] it was 90%. The growth in experiment [19] is 94.8%.
Consider `CCCCNC(=O)Oc1ccc(/C(=C(\C)c2ccc(Cl)cc2)c2ccc(OCCN3CCCCC3)cc2)cc1`, for which the growth is 90.4% in [1]; 21.6% in [2]; 81.7% in experiment [3]; 94% in experiment [4]; 79.5% in [5]; 76.1% in experiment [6]. Moreover, the growth was 91.7% in experiment [7]; 71.7% in experiment [8]; 35.5% in experiment [9]; 68.2% in experiment [10]; 23.8% in [11]; 10.9% in experiment [12]. Besides, the growth in [13] was 80.3%; in [14], 93.5%; in [15], 59.3%; in [16] it was 63.8%; in experiment [17], 83%; in [18], 79.8%. In addition, the growth in [19] is 80.1%.
As for `BrCCCc1n(Cc2ccc3ccccc3c2)c2ccccc2[n+]1Cc1ccc2ccccc2c1`, the growth in experiment [1] was -62.4% (active); in [2] it was -13% (active); in experiment [3], -73.2% (active); in experiment [4], -60.8% (active); in experiment [5], -77.6% (active); in [6] it was -75.4% (active). Moreover, the growth is -91.1% (active) in experiment [7]; -74.9% (active) in [8]; -55.7% (active) in experiment [9]; -60.4% (active) in [10]; -60.6% (active) in experiment [11]; -50.8% (active) in [12]. Also, the growth was -71.5% (active) in experiment [13]; -33.3% (active) in experiment [14]; -91.9% (active) in [15]; -69.1% (active) in experiment [16]; -76.2% (active) in [17]; -93.8% (active) in experiment [18]. Moreover, in experiment [19], the growth is -75.8% (active).
On to `Cc1ccc(C(=O)N/N=C/c2cccc([N+](=O)[O-])c2)cn1`, for which the growth in experiment [1] is 100%; in experiment [2], 101%; in [3], 114%; in experiment [4], 95.6%; in experiment [5] it was 110%; in [6], 110%. For the same molecule, the growth was 107% in experiment [7]; 98.6% in experiment [8]; 95.6% in [9]; 112% in [10]; 109% in experiment [11]; 114% in experiment [12]. For the same molecule, the growth was 94.2% in experiment [13]; 98.5% in [14]; 107% in experiment [15]; 95.4% in [16]; 98.1% in experiment [17]; 105% in [18]. Besides, the growth in experiment [19] was 103%.
On to `O=C(CCN1C(=O)/C(=C/c2ccc(O)cc2)SC1=S)Nc1ccc(Cl)cc1`, for which the growth in experiment [1] was 108%; in [2] it was 89.7%; in experiment [3] it was 89.9%; in experiment [4] it was 86.3%; in [5] it was 108%; in experiment [6] it was 90.9%. The growth in experiment [7] is 92.9%; in [8], 96.1%; in experiment [9], 101%; in experiment [10] it was 100%; in experiment [11], 91.2%; in [12], 108%. Besides, the growth in experiment [13] is 90.4%; in experiment [14], 89.7%; in experiment [15], 96.5%; in experiment [16] it was 88.1%; in experiment [17], 83.3%; in [18], 97.8%. Besides, the growth in [19] is 99.2%.
As for `Cc1ccc(-c2nc(N3CCN(CC(=O)Nc4ccc(Cl)cc4)CC3)c3ccccc3n2)cc1`, the growth in experiment [1] was 88.7%; in experiment [2], 72.9%; in experiment [3] it was 101%; in [4], 80.1%; in experiment [5], 74.9%; in experiment [6], 83.9%. The growth is 95.6% in [7]; 99.6% in experiment [8]; 104% in experiment [9]; 99.1% in experiment [10]; 79.9% in experiment [11]; 80.8% in [12]. The growth was 77.7% in [13]; 93.1% in [14]; 92.5% in experiment [15]; 80.6% in [16]; 89% in [20]; 75.9% in experiment [17]. Besides, the growth in experiment [19] was 99.8%.
Consider `CCCCn1c(=O)c(-c2cc(-c3ccc(Cl)cc3)nc(-c3ccc(Cl)cc3)c2)cc2ccc(Cl)cc21`, for which the growth in experiment [1] is 108%; in experiment [2] it was 97.8%; in experiment [3], 98.5%; in [4], 96.5%; in experiment [5], 103%; in [6], 94.2%. Moreover, the growth in experiment [7] was 100%; in experiment [8] it was 96.1%; in [9] it was 101%; in experiment [10], 107%; in [11], 105%; in [12], 109%. In addition, the growth in experiment [13] is 86.4%; in experiment [14] it was 96.1%; in experiment [15], 101%; in experiment [16], 94.6%; in [20], 104%; in experiment [17] it was 95.4%. Also, the growth in [19] is 106%.
